Screens from PubChem.
Rows were chosen to be rich in hits. Some 2.2% of all compounds tested hit in one or more screens of this group.
aSyn rescue = inhibitors of alpha-synuclein toxicity in yeast. Yeast expressing alpha-synuclein, growth rescue, BacTiter-Glo, 24 h. Potency, µM (doses to about 46.1 µM), actives largely listed as activators. hit rate 0.14% among 370,000. AID 652106; also: nearly all actives have a fitted effect of over 65% in size
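Screening used galactose-induced yeast with toxic alpha-synuclein levels, exposed to compound for 24 hr at 30 deg C. Cell growth, read with BacTiter-Glo luminescence, gave the measured signal.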
Abeta rescue = compounds reversing amyloid beta toxicity in yeast. yeast expressing A-beta42, growth rescue, OD600, 48 h; response scale: 0% DMSO, 100% iron-clioquinol control. Potency, µM (highest dose often 46.1 µM), usual class: activators. hit rate 0.063% among 410,000; also: nearly all actives have a fitted effect of over 55% in size
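Growth rescue measured by 600 nm absorbance after 48 h yeast culture at 30 C with compound. Values normalized between DMSO and an equimolar ferric chloride plus clioquinol control.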
Mito fusion act = blocks mitochondrial division or promotes mitochondrial fusion | S. cerevisiae fusion-defective mutant growth rescue, CellTiterGlo 48 h | Potency, µM (top dose mostly 46.1 µM), hits mostly activators | hit rate 0.23% among 320,000; also: nearly all actives have a fitted effect of over 45% in size
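Read-out: ATP-based luminescence (CellTiterGlo, 10 min ambient) reporting growth of fusion-defective ts yeast after 48 hours at 37C on glycerol/ethanol YPEG medium in the presence of compound.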
FUS yeast rescue = suppressors of FUS proteinopathy in yeast | Potency, µM (series often up to 76.6 µM), usual class: activators | S. cerevisiae FUS-expressing, growth rescue, OD600, 24 h | hit rate 0.24% among 390,000; also: nearly all actives have a fitted effect of over 55% in size
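Yeast expressing FUS under galactose induction, OD 0.005 in 2% galactose medium; compounds in a dilution series, 24 h at 30C. Growth rescue by absorbance at 600 nm; CP55940 positive control, DMSO negative.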
TDP43 rescue = inhibitors of TDP-43 toxicity in yeast; TDP-43 expressing yeast growth rescue, BacTiter-Glo, 24 h; Potency, µM (titrated, usually from 46.1 µM), most hits filed as activators; hit rate 1.8% among 410,000; AID 652104; also: nearly all actives have a fitted effect of over 50% in size
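In this qHTS, compounds that restore growth of yeast expressing TDP-43 appear as activators. Cells (OD600=0.02, galactose medium, raffinose-pregrown) are incubated with compound 24 hr at 30 deg C and growth is quantified by BacTiter-Glo.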
Numbers stand for hits; [ ] = dose if it differs, or a comment. Calls follow the shape of the dose curve; as a rule, active = well fitted curve in the direction sought with a large enough effect; inconclusive = small, poorly fitted or top-dose-only effect, or another doubt; inactive = no such curve, though single readings can be large; an effect the other way counts as inactive or inconclusive.

How did c1ccc(Oc2ccc(-c3ccn[nH]3)cc2)cc1 do in these assays?
aSyn rescue: inactive; Abeta rescue: inactive; Mito fusion act: inactive; FUS yeast rescue: inactive; TDP43 rescue: 14µM

What do the screens show for `COc1cc(/C=C/c2nc(-c3ccccc3O)n[nH]2)cc(OC)c1OC`?
aSyn rescue: inactive; Abeta rescue: inactive; Mito fusion act: inconclusive; TDP43 rescue: 16µM

What do the screens show for `COc1ccc2oc(C(=O)OCC(=O)N(Cc3ccccc3)C(C)(C)C)c(C)c2c1`?
aSyn rescue: inactive; Abeta rescue: inactive; Mito fusion act: inactive; FUS yeast rescue: inactive; TDP43 rescue: inactive

Results for O=C(c1ccc(Cl)c(Cl)c1)N1CCC(=O)N(C(COCc2cccc(Cl)c2)Cc2ccccc2)CC1 (configuration not stated) ?
aSyn rescue: inconclusive; Abeta rescue: inactive; Mito fusion act: 35.5µM; FUS yeast rescue: inconclusive; TDP43 rescue: inactive

What do the screens show for `CC1=C(C(=O)Nc2ccc([N+](=O)[O-])cc2)C(c2cccc(C(F)(F)F)c2)NC(=S)N1c1ccccc1` (configuration not stated)?
aSyn rescue: inactive; Abeta rescue: inactive; Mito fusion act: inactive; FUS yeast rescue: 10µM; TDP43 rescue: inactive

What do the screens show for `CN1CCN(C(=O)c2cc3c(=O)n4ccccc4nc3s2)CC1`?
aSyn rescue: inactive; Abeta rescue: inactive; Mito fusion act: inactive; FUS yeast rescue: inactive; TDP43 rescue: inactive

How did CC(C)OC1=CC(=O)OC(c2cccc(Cl)c2)C1 (configuration not stated) do in these assays?
aSyn rescue: inactive; Abeta rescue: inactive; FUS yeast rescue: inactive; TDP43 rescue: 22µM

How did COc1ccc(NC(=O)c2cc(-c3cc(F)ccc3OC(C)C)n[nH]2)c(C)c1 do in these assays?
aSyn rescue: inactive; Abeta rescue: inactive; FUS yeast rescue: inconclusive; TDP43 rescue: inconclusive

How did Cc1cc(C(=O)OCn2nnc3ccccc3c2=O)c(C)o1 do in these assays?
aSyn rescue: inactive; Abeta rescue: inconclusive; Mito fusion act: inactive; FUS yeast rescue: inactive; TDP43 rescue: 14.1µM

What do the screens show for `CN1/C(=C/C(=S)NC(=O)C2(C)CC2(Cl)Cl)C(C)(C)c2ccccc21` (configuration not stated)?
aSyn rescue: inactive; Abeta rescue: 10µM; Mito fusion act: inactive; FUS yeast rescue: inconclusive; TDP43 rescue: inactive[1.82 µM]

What do the screens show for `COc1ccc(-n2c(C)nn(C)c2=O)cc1`?
aSyn rescue: inactive; Abeta rescue: inactive; Mito fusion act: inactive; FUS yeast rescue: inactive; TDP43 rescue: inactive

How did CC1CN(C(=O)c2cccc(COc3ccccc3Cl)c2)CC(C)O1 (configuration not stated) do in these assays?
aSyn rescue: inactive; Abeta rescue: inactive; Mito fusion act: inactive; FUS yeast rescue: inactive; TDP43 rescue: inactive[0.397 µM]

What do the screens show for `CSc1cccc(NC(=O)Cn2nnc(C(=O)NCCc3ccccc3)c2N)c1`?
Abeta rescue: inactive; FUS yeast rescue: inactive; TDP43 rescue: inactive

What do the screens show for `O=C(Nc1nc2c(ccc3ccccc32)s1)c1ccco1`?
aSyn rescue: inactive; Abeta rescue: inactive; Mito fusion act: inactive; FUS yeast rescue: inconclusive; TDP43 rescue: 5.6µM

What do the screens show for `c1ccc(-n2ncc3c(N4CCN(CCOc5cccc6ccccc56)CC4)ncnc32)cc1`?
aSyn rescue: inactive; Abeta rescue: inactive; Mito fusion act: inactive; FUS yeast rescue: inactive; TDP43 rescue: 20µM

Results for CCCCCn1c(=O)c2ccccc2n2c(CCl)nnc12 ?
aSyn rescue: inactive; Abeta rescue: inactive; Mito fusion act: inactive; FUS yeast rescue: inactive; TDP43 rescue: 16µM

How did Cc1ccc(Cl)cc1N1CCN(C(=O)Cn2ncc3c([nH]c4ccccc43)c2=O)CC1 do in these assays?
Abeta rescue: inactive; FUS yeast rescue: inactive; TDP43 rescue: inactive

How did CC(=O)c1cccc(-c2ccnc3c2CC(C(=O)Nc2ccc(F)c(Cl)c2)O3)c1 (configuration not stated) do in these assays?
aSyn rescue: inconclusive; Abeta rescue: inactive; FUS yeast rescue: inconclusive; TDP43 rescue: inconclusive

How did COc1ccc(C(=O)O)cc1NC(=S)NC(=O)C(c1ccccc1)c1ccccc1 do in these assays?
aSyn rescue: inactive; Abeta rescue: inactive; Mito fusion act: inactive; TDP43 rescue: inactive

Results for Nc1cc2c(cc1[N+](=O)[O-])-c1ccccc1C2=NO ?
aSyn rescue: inactive; Abeta rescue: inactive; TDP43 rescue: 3.55µM

Results for CCCc1c(C)c2cc(C)ccc2[nH]c1=O ?
aSyn rescue: inactive; Abeta rescue: inactive; Mito fusion act: inactive; FUS yeast rescue: inactive; TDP43 rescue: inactive

What do the screens show for `O=C(CSc1nc2ccccc2c(=O)n1-c1ccccc1)NCc1ccc2c(c1)OCO2`?
aSyn rescue: inactive; Abeta rescue: inactive; Mito fusion act: inactive; FUS yeast rescue: inactive; TDP43 rescue: inactive

How did O=c1sc(Nc2ccccc2)nc2ccsc12 do in these assays?
aSyn rescue: inactive; Abeta rescue: inactive; Mito fusion act: inactive; FUS yeast rescue: inactive; TDP43 rescue: 18µM

How did O=C(CSc1nccn1C1CCCC1)Nc1ccc(C(F)(F)F)cc1 do in these assays?
Abeta rescue: inactive; FUS yeast rescue: inactive; TDP43 rescue: inactive

How did CCOC(=O)c1cc2c(=O)n3ccccc3nc2n(Cc2ccco2)c1=NC(=O)c1cccc(F)c1 do in these assays?
Abeta rescue: inactive; FUS yeast rescue: inconclusive; TDP43 rescue: inactive

How did C=CCN(Cc1ccc(OC)cc1OC)C(C#CCCCC)c1ccccc1 (configuration not stated) do in these assays?
FUS yeast rescue: inactive

Results for COc1ccc(-n2ccn(CC(=O)Nc3ccccc3C(F)(F)F)c(=O)c2=O)cc1OC ?
Abeta rescue: inactive; FUS yeast rescue: inactive; TDP43 rescue: inactive

How did O=C(OCC(=O)c1c[nH]c2ccccc12)c1cncc(Br)c1 do in these assays?
aSyn rescue: inactive[1.84 µM]; Abeta rescue: inactive; FUS yeast rescue: inactive; TDP43 rescue: 11.2µM

Results for Cc1ccc(-c2cc(C(=O)N3CCN(c4ccc(O)cc4)CC3)c3ccccc3n2)cc1 ?
aSyn rescue: inactive; Abeta rescue: inactive; FUS yeast rescue: inconclusive; TDP43 rescue: 16µM

Results for CCCCOc1ccc(C(=O)NCCS(=O)(=O)N2CCN(c3ccccc3OC)CC2)cc1 ?
Abeta rescue: inconclusive; FUS yeast rescue: inconclusive; TDP43 rescue: 13µM

What do the screens show for `O=C(Cc1ccccc1)n1nc(-c2ccco2)nc1SCc1ccccc1`?
aSyn rescue: inactive; Abeta rescue: inactive; Mito fusion act: inactive; FUS yeast rescue: inactive; TDP43 rescue: 11µM

How did Cc1ccc(-c2cnc(C(O)c3ccc(Cl)c(Cl)c3)[nH]2)cc1 (configuration not stated) do in these assays?
aSyn rescue: inactive; Abeta rescue: inactive; FUS yeast rescue: inactive; TDP43 rescue: inactive

Results for COc1cc2ccccc2cc1C(=O)N1CCN(c2ccccc2O)CC1 ?
aSyn rescue: inactive; Abeta rescue: inactive; Mito fusion act: inactive; FUS yeast rescue: inconclusive; TDP43 rescue: 13µM

Results for S=C(Nc1ccccc1)N1CCOCC1 ?
aSyn rescue: inactive; Abeta rescue: inactive; Mito fusion act: inactive; FUS yeast rescue: inactive; TDP43 rescue: inactive
